# This is a sample that favours compounds with a hit; in the whole collection about 19% have one here.
# SARS PLP yeast: qHTS of Yeast-based Assay for SARS-CoV PLP; S. cerevisiae expressing SARS-CoV PLpro, growth rescue; AID 485353, 2010; Potency, µM (highest dose often 32.9 µM), inactives show at the top dose activity, positive = growth rescue, actives largely listed as activators; 330,000 compounds, 0.19% hits; calls by dose curve; note: potency is the fitted concentration of half-maximal effect; 0% is about no effect; nearly all actives have a fitted effect of over 55% in size
# Shiga inhibitor: A qHTS for Small Molecule Inhibitors of Shiga Toxin; Vero cells, Shiga toxin protein synthesis inhibition reporter; inhibition, % at 38.7 µM; 290,000 compounds, 9.2% hits; AID 2315, 2010; in the data active = inhibition mostly above about 28%, no sharp cut-off; inactive = mostly below about 43%; note: 0% is about no effect
# Pf growth 48h: Primary qHTS for delayed death inhibitors of the malarial parasite plastid, 48 hour incubation; 310,000 compounds, 5.9% hits; Potency, µM (series often up to 28.7 µM), for inactives: top-dose activity change, negative = inhibition, most hits filed as inhibitors; P. falciparum luciferase growth in erythrocytes, 48 h; AID 504832, 2011; note: potency is the fitted concentration of half-maximal effect; % is set by controls: 0 for no effect and ±100 for the full control effect
#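 Read-out is firefly luciferase luminescence from an integrated reporter in P. falciparum, so falling signal marks reduced parasite growth. Infected erythrocytes were at 2% hematocrit and 0.1% parasitemia (final) in Albumax-supplemented RPMI 1640.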
# AMA1-RON2 inh: qHTS for Inhibitors of AMA1-RON; Towards Development of Antimalarial Drug Lead: Primary Screen; AlphaScreen AMA1-biotinylated RON2 peptide binding; Plasmodium falciparum AMA1 (3D7) - RON2 peptide interaction; Potency, µM (series often up to 58.2 µM), for the others: top-dose activity change, negative = inhibition, actives largely listed as inhibitors; AID 720542, 2013; 360,000 compounds, 0.2% hits;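 note: potency is the fitted concentration of half-maximal effect; 0% = vehicle wells and -100% = peptide control; nearly all actives have a fitted effect of over 45% in size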
#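 AMA1 (3D7) with his tag at 25 nM final met compounds first, then biotinylated RON2 peptide at 25 nM; detection used donor plus acceptor beads, 10 µg/mL apiece, read by AlphaScreen after 30 min at room temperature.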
# Pf growth 96h: Primary qHTS for delayed death inhibitors of the malarial parasite plastid, 96 hour incubation; P. falciparum luciferase reporter growth, 96 h; Potency, µM (titrated, usually from 28.7 µM), for the others: at the highest dose activity change, negative = inhibition, most hits filed as inhibitors; 320,000 compounds, 6.9% hits; note: potency is the fitted concentration of half-maximal effect; % is set by controls: 0 for no effect and ±100 for the full control effect
#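 Two-generation exposure (96 h) targets delayed-death phenotype. Reporter parasites carrying integrated firefly luciferase, in red cells at 2% hematocrit and 0.05% parasitemia final, kept at 37 C, 5% CO2; luminescence loss indicates inhibition.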
# Cycloheximide cs: Cycloheximide Counterscreen for Small Molecule Inhibitors of Shiga Toxin; cell reporter, cycloheximide protein synthesis inhibition counterscreen; 300,000 compounds, 12% hits; max response, %; in the data active = max response mostly above about 13%, no sharp cut-off; inactive = mostly below about 14%; note: read at 38.3 µM for the half of the compounds with a filed dose; 0% is about no effect
# * marks the source's active call; other numbers are inactive results; u = inconclusive; x = not tested or not shown; [ ] = another dose, or the depositor's remark. Unless noted, calls come from the whole dose curve; as a rule, active = well fitted curve in the direction sought with a large enough effect; inconclusive = small, poorly fitted or top-dose-only effect, or another doubt; inactive = no such curve, though single readings can be large; an effect the other way counts as inactive or inconclusive.
SMILES,SARS PLP yeast,Shiga inhibitor,Pf growth 48h,AMA1-RON2 inh,Pf growth 96h,Cycloheximide cs
COc1ccc(S(=O)(=O)NC(C)c2ccc3c(c2)OCCO3)cc1 (centres undefined),x,x,x,-5%,x,x
CC(=O)c1ccc(NS(=O)(=O)c2cccc(C(=O)Nc3ccccc3C(=O)O)c2)cc1,6%,-3,27%,-1%,22%,-2
CCCCCCN(C(=O)CCCCCN1C(=O)NC(c2ccc([N+](=O)[O-])cc2)C(C(=O)OCc2ccccc2)=C1C)C(C(=O)NCCCC)C1CCCCC1 (centres undefined),1%,x,x,1%,x,x
COc1c(C)cc(S(=O)(=O)NCc2ccco2)c(C)c1C,0%,21,u,-1%,u,15*
NS(=O)(=O)c1cc(C(=O)Nc2ccc3c(c2)OCCCO3)ccc1Cl,-1%,58*,57%,-7%,33%,19*
COc1cc(/C=N/NC(N)=O)ccc1OCC(=O)Nc1cc(C)c(C)cc1Br,-1%,-4,18%,-6%,0%,15
CCCNC(=O)C1(CC2CC(c3ccccc3)=NO2)CCN(C(=O)c2ccccc2)CC1 (centres undefined),-1%,x,12µM*,1%,u,x
Fc1ccc(-c2nnc(CSc3nnc(-c4cccs4)o3)o2)cc1,-5%,28,x,32%,65%,10
CCOC(=O)CNC(c1ccccc1)c1cc(Br)ccc1NC(C)=O (centres undefined),0%,15,u,-12%,-26%,-3
Cc1cc(SCC(=O)Nc2ncc(Cl)cc2Cl)nc2ccccc12,4%,5,17%,-5%,-17%,-3
O=C1c2ccccc2C(c2nnnn2Cc2ccccc2)N1Cc1ccco1 (centres undefined),x,x,x,1%,x,x
C/C(=N\NC(=O)c1ccncc1)c1cccc(NC(=O)c2ccc(C(C)(C)C)cc2)c1,-12%,66*,58%,73%,-14%,27*
O=C1c2cccnc2C(Nc2ccc(Br)cc2Br)N1Cc1cccs1 (centres undefined),0%,-7,u,x,6.6µM*,3
COc1ccccc1C(=O)NC(=O)COC(=O)c1cccc(NC(C)=O)c1,0%,10,6%,-14%,15%,28*
CCCCOC(=O)Nc1ccc(C(C)C)cc1,0%,86*,246%,7%,74%,40*
CCc1noc(C)c1C(=O)NNC(=O)COc1ccc(Br)cc1,-6%,5,u,71%,32%,-2
COc1ccc(S(=O)(=O)N(C)CC(=O)NC2CC2)cc1,1%,-23,0%,-1%,40%,-2
O=C(Cc1ccc(F)cc1)N1CCC(N2CCC(C(=O)N3CCOCC3)CC2)CC1,0%,-6,1%,5%,3%,12
Cc1ccc(CSc2nnc(SCC(=O)N/N=C/c3c[nH]c4ccccc34)s2)cc1,-1%,42,246%,-8%,111%,19*
CCN(CC)CCNC(=S)Nc1ccc(F)cc1,1%,-3,5%,-4%,10%,1
O=C(/C=C/c1ccco1)Nc1ccc(C(=O)N2CCOCC2)cc1,-12%,26,2%,1%[11.6 µM],9.3µM*,12
COc1ccc(S(=O)(=O)N2CCN(CCCOc3ccc(F)cc3)CC2)cc1OC,14%,3,u,10%,4.7µM*,-1
CCCCN=c1scc(-c2ccc3c(c2)NC(=O)CO3)n1N=C1CCCC1,6%,-13,x,-15%,9.3µM*,-2
COc1ccc(-c2oc(NC(=O)CCl)c(C#N)c2-c2ccc(OC)cc2)cc1,5%,-8,x,-1%,9.3µM*,-3
CC[C@H](C)Cc1cn([C@@H](CCCCNC(=O)OC(C)(C)C)C(=O)NCCCCCCCCCCC(=O)N2CCN(C(=O)OC(C)(C)C)CC2)nn1,1%,x,2.1µM*,15%,1µM*,x
SMILES,SARS PLP yeast,Shiga inhibitor,Pf growth 48h,AMA1-RON2 inh,Pf growth 96h,Cycloheximide cs
CN1CCN(S(=O)(=O)c2ccc(NC(=O)c3ccc(F)cc3Cl)cc2)CC1,-2%,-2,37%,-12%,u,-2
Cc1ccc(NC(=O)c2ccc(Br)o2)cc1S(=O)(=O)N(C)C,2%,78*,-3%,-4%,21%,24*
CC(C)c1ccc(OC(=O)NCCO)cc1,-4%,44*,25%,6%,x,15*
O=C(NCC(O)c1ccc2ccccc2c1)c1c(F)cccc1F (centres undefined),1%,3,-20%[0.00184 µM],-12%,25%,-1
C/C(=N\NC(=O)c1ccc2nc[nH]c2c1)c1ccc([N+](=O)[O-])cc1,1%,-5,16%,x,-18%,6
CN(CCCNC(=O)c1ccccc1F)CCCNC(=O)c1ccccc1F,12%,-5,u,0%,9.3µM*,5
COc1cccc(-c2nn(-c3ccc(C)cc3)cc2C(=O)N2CCc3cc(OC)c(OC)cc3C2)c1,-20%,x,9.3µM*,-25%,u,x
O=C(Nc1ccc(Cl)cc1)NC1CCCCNC1=O (centres undefined),1%,46*,69%,-10%,27%,28*
c1ccc(C(c2ccccc2)c2noc(CN3CCN(C4CCCC4)CC3)n2)cc1,-2%,-1,u,-4%,-16%,-1
C/C(=N\NC(=O)C1CC1)c1ccc(NC(=O)c2ccc(Br)o2)cc1,-1%,55*,80%,x,37%,24*
O=C(COc1ccccc1)Nc1ccc2c(c1)nc1n2CCOC1,0%,134*,78%,31%,43%[5.75 µM],20
Cc1ccc(N2CC(C(=O)OCC(=O)Nc3ccc(Cl)cc3)CC2=O)cc1 (centres undefined),-14%,x,17%,-10%,9%,x
CCCOc1ccc(Cn2c(C)nc([N+](=O)[O-])c2SCC(O)COC)cc1[N+](=O)[O-] (centres undefined),-1%,-2,u,-12%,10µM*,-4
O=[N+]([O-])c1cccc(C(=Nc2cccc(Cl)c2)NO)c1,-2%,-6,12%,-5%,6%,-3

# Screens as filed in PubChem BioAssay.
